Assay [1] in a line: NCI Yeast Anticancer Drug Screen. Data for the rad50 strain (AID 155).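 Note: 0% = growth of vehicle-only cultures of the same strain.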 Conditions: S. cerevisiae rad50 strain growth inhibition; at 50.0 µM; hits give high values. A digest of the protocol:
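Inhibition values express reduced yeast growth in compound-treated cultures relative to vehicle-treated controls.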

A short description of assay [2]: NCI Yeast Anticancer Drug Screen. Data for the mec2-1 strain (AID 157). Conditions: S. cerevisiae mec2-1 strain, at 50.0 µM, hits give high values. A digest of the protocol: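 Compounds were applied to mec2-1 yeast cells. Their growth was then compared with that of vehicle-treated cultures to give growth inhibition.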
Assay [3] is described as follows: NCI Yeast Anticancer Drug Screen. Data for the sgs1 mgt1 strain (AID 161).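 Note: 0% = growth of cultures given vehicle only.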 Conditions: S. cerevisiae sgs1 mgt1 strain, at 50.0 µM, hits give high values. A digest of the protocol: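 Growth of a repair-deficient yeast mutant was monitored after compound treatment and expressed as inhibition relative to vehicle-treated cultures.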
A short description of assay [4]: NCI Yeast Anticancer Drug Screen. Data for the cln2 rad14 strain (AID 165).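 Note: 0% = growth equal to vehicle treated cultures.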 Conditions: S. cerevisiae cln2 rad14 strain, at 50.0 µM, hits give high values. In outline:
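Strain: cln2 rad14 yeast, altered in cell cycle control and DNA damage repair. Read-out: growth inhibition vs vehicle.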

The nature of assay [5]: NCI Yeast Anticancer Drug Screen. Data for the bub3 strain (AID 167). As to conditions: S. cerevisiae bub3 mutant strain, at 50.0 µM, hits give high values. In outline: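 Steps: expose the mutant yeast strain to compound; grow alongside vehicle-treated cultures; measure growth; express inhibition against the vehicle cultures.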
Assay [6] is described as follows: NCI Yeast Anticancer Drug Screen. Data for the mlh1 rad18 strain (AID 175). As to conditions: S. cerevisiae mlh1 rad18 strain growth inhibition; at 50.0 µM; hits give high values. In outline:
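A repair-deficient yeast strain is exposed to test compound, and growth is scored relative to vehicle-treated controls.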

The panel holds about 79,000 compounds, 15% with a hit somewhere; the sample as a whole holds those more often. Values without a mark were called inactive. Activity calls are given as the source filed them. Cut-off read from the data, not from the text of the source: active = growth inhibition above about 70%; inactive = the rest.

The results in this text go back to PubChem BioAssay (NCI).

In the case of `O=C(NCCSC(=O)Nc1ccccc1)Nc1ccccc1`, the growth inhibition in assay [1] was 0%; in assay [2], 14.8%; in assay [3], 5.25%; in assay [4], -10%; in assay [5] it was 29.1%; in assay [6], 8.55%.
Turning to `O=C(c1ccccc1)c1cccnc1`, the growth inhibition is -10.6% in assay [1]; -18.3% in assay [2]; -17.4% in assay [3]; -25.1% in assay [4]; -45.2% in assay [5]; -35.4% in assay [6].
Consider `Cc1cc(C)cc(OCCC(=O)O)c1`, for which the growth inhibition in assay [1] was -1.4%; in assay [2], -16.6%; in assay [3] it was -10.4%; in assay [4], 21.7%; in assay [5] it was 2.95%; in assay [6], 7.1%.
For the compound `O=C1CCCCC1C(O)(C(F)(F)F)C(F)(F)Cl` (centres undefined), the growth inhibition in assay [1] is -20.4%; in assay [2], -28.9%; in assay [3] it was -36.7%; in assay [4], -13.7%; in assay [5], -30.2%; in assay [6], -20.1%.
Consider `O=C1CN(CCCCl)CC(=O)N2Cc3ccccc3CN12`, for which the growth inhibition is -9.05% in assay [1]; 5.3% in assay [2]; -15.7% in assay [3]; -10.1% in assay [4]; -3.7% in assay [5]; -20.1% in assay [6].
For the compound `CCCCCC1OC1CC1OC1CCCCCCCC(=O)O` (centres undefined), the growth inhibition was -5.5% in assay [1]; -21.1% in assay [2]; -3.85% in assay [3]; -14.8% in assay [4]; -12.8% in assay [5]; -13.4% in assay [6].
With `O=c1[nH]c(Nc2cccc(CO)c2)nc2nc[nH]c12`, the growth inhibition in assay [1] is 5.35%; in assay [2] it was -11%; in assay [3], -25.8%; in assay [4], 0.9%; in assay [5], -15.7%; in assay [6], -26.4%.
Regarding `O=C(CN1CCCCC1)c1ccc(CCc2ccc(C(=O)CN3CCCCC3)cc2)cc1`, the growth inhibition is 35% in assay [1]; 11.3% in assay [2]; 33.9% in assay [3]; -61.1% in assay [4]; 6.5% in assay [5]; 32.2% in assay [6].
As to `O=C(c1nc2ccc(Cl)cc2[nH]c1=O)C(O)c1ccco1` (centres undefined), the growth inhibition in assay [1] is -21.4%; in assay [2], 3.2%; in assay [3], -20.2%; in assay [4], -1.4%; in assay [5], -24.7%; in assay [6], -13.2%.
As for `C/C(=N\NC(=O)CC(=O)N(C(=O)c1ccc(Cl)cc1)c1ccc(C)cc1)c1ccccc1O`, the growth inhibition in assay [1] was -2.05%; in assay [2], -26%; in assay [3] it was -10.2%; in assay [4] it was 5.9%; in assay [5], -1.3%; in assay [6] it was -29.6%.
In the case of `O=C(O)C(O)c1ccc(Cl)cc1Cl` (centres undefined), the growth inhibition in assay [1] was 1.3%; in assay [2] it was -5.85%; in assay [3], 10.9%; in assay [4], 7.25%; in assay [5], -19.3%; in assay [6], 1.35%.
As for `COc1ccc(C(OC2OC(n3cnc4c(=S)nc(N)[nH]c43)CC2OC(C)=O)(c2ccccc2)c2ccc(OC)cc2)cc1` (centres undefined), the growth inhibition in assay [1] was 17.9%; in assay [2] it was 21.9%; in assay [3], 11.2%; in assay [4], -54.4%; in assay [5] it was 23.4%; in assay [6] it was 24.4%.
As for `COCC(=O)Nc1ccccc1`, the growth inhibition in assay [1] was -13.5%; in assay [2] it was 6.05%; in assay [3], 2.1%; in assay [4], 1.55%; in assay [5] it was 6.8%; in assay [6], -6%.
As for `CCN(CC)c1ccc2c(c1)Oc1cc(N(CC)CC)ccc1C2c1ccccc1C(=O)O`, the growth inhibition in assay [1] was -10.2%; in assay [2] it was -32.6%; in assay [3], -1.5%; in assay [4], 13.8%; in assay [5], 3.6%; in assay [6], -3.45%.
With `CCC1SC(C)C(=O)NC1=O` (centres undefined), the growth inhibition is -14.8% in assay [1]; 3.9% in assay [2]; -0.7% in assay [3]; -14.3% in assay [4]; -8.2% in assay [5]; 37.1% in assay [6].
On to `Fc1ccccc1-c1nnc(-c2ccc3ccccc3c2)o1`, for which the growth inhibition in assay [1] is 33.1%; in assay [2], 14.8%; in assay [3] it was 32.4%; in assay [4], 23.9%; in assay [5], 40.5%; in assay [6] it was 14.7%.
For the compound `C[n+]1ccccc1/C=C/c1cccc([N+](=O)[O-])c1`, the growth inhibition is -17.6% in assay [1]; -2.7% in assay [2]; -1.3% in assay [3]; -28.8% in assay [4]; 7.8% in assay [5]; 1.9% in assay [6].
For the compound `CC12CC3CC(C)(C1)CC(N=[N+]=[N-])(C3)C2`, the growth inhibition was -27.4% in assay [1]; -9.6% in assay [2]; -12.1% in assay [3]; 6.15% in assay [4]; -0.8% in assay [5]; -29.5% in assay [6].
Regarding `C=C(COC(C)=O)CC(/C=C(\C)CCC=C(C)C)OC(C)=O` (centres undefined), the growth inhibition in assay [1] was -6.25%; in assay [2], -1.15%; in assay [3], 8.9%; in assay [4], -11.5%; in assay [5], -5.25%; in assay [6], 11%.
Regarding `COc1cc2c3c(c1)-c1c(ccc(OC)c1Oc1nnnn1-c1ccccc1)CC3N(C)CC2` (centres undefined), the growth inhibition in assay [1] was 30.4%; in assay [2], 26.2%; in assay [3] it was 28.9%; in assay [4], 52.4%; in assay [5], 27.8%; in assay [6] it was 80.5% (active).
Consider `O=C(Nc1ccccc1F)Oc1ccc(Cl)cc1Cl`, for which the growth inhibition in assay [1] was 26.8%; in assay [2], 14.7%; in assay [3] it was 20.5%; in assay [4] it was 26.8%; in assay [5], 19.4%; in assay [6] it was 13.2%.
As for `Cc1ccc(Nc2ccc(O)cc2)cc1`, the growth inhibition in assay [1] is 40.4%; in assay [2], -2.1%; in assay [3], 29.5%; in assay [4] it was -8.25%; in assay [5], -10.8%; in assay [6], 26%.
`c1ccc(CCN2CCN=C2Cc2ccccc2)cc1`: the growth inhibition is 13.8% in assay [1]; 8% in assay [2]; 0.95% in assay [3]; -32.8% in assay [4]; -27.1% in assay [5]; 9.3% in assay [6].
As to `COc1c(NC(=O)c2ccccc2Cl)cccc1[N+](=O)[O-]`, the growth inhibition was -1% in assay [1]; 1.3% in assay [2]; 13.8% in assay [3]; -6.75% in assay [4]; 16.9% in assay [5]; 20.2% in assay [6].
As for `COc1ccccc1Br`, the growth inhibition was -3.55% in assay [1]; 0.85% in assay [2]; -2% in assay [3]; -15.3% in assay [4]; -32.1% in assay [5]; -4% in assay [6].
With `COCC(C)(CO)CC(C)CO` (centres undefined), the growth inhibition was -13% in assay [1]; -25.8% in assay [2]; -0.15% in assay [3]; -42% in assay [4]; -7.1% in assay [5]; -1.4% in assay [6].
On to `CC1CCCc2c1c1ccc3c(O)cccc3c1oc2=O` (centres undefined), for which the growth inhibition in assay [1] is -10%; in assay [2], -4.15%; in assay [3] it was -15.4%; in assay [4] it was 16.9%; in assay [5] it was -5.95%; in assay [6] it was -18.9%.
In the case of `COc1cc(/C=C2/C(=O)N=C(NC(C)=O)N2C)ccc1OC(C)=O`, the growth inhibition in assay [1] was -35.9%; in assay [2], -2.55%; in assay [3] it was -14.7%; in assay [4], 6.35%; in assay [5] it was 5.55%; in assay [6], -37.1%.
As to `S=C(NCN1CCCCC1)NCN1CCCCC1`, the growth inhibition is 9.55% in assay [1]; 9.1% in assay [2]; 4.95% in assay [3]; -50.1% in assay [4]; 23.8% in assay [5]; 33.5% in assay [6].
As to `CSc1nc2nc(C)c(C)nc2c(=O)[nH]1`, the growth inhibition in assay [1] was -21.9%; in assay [2], -19.4%; in assay [3], -43.5%; in assay [4], 3.9%; in assay [5] it was -0.75%; in assay [6], -32%.
Take `CC(=O)Oc1c(C)cc2c(c1C)C(C)(C)CN2C(=O)C(C)(C)C`: the growth inhibition was 16.9% in assay [1]; -20.2% in assay [2]; 17.6% in assay [3]; -7.15% in assay [4]; -1.3% in assay [5]; 7.9% in assay [6].
On to `COc1nc(NC2OCC(OC(C)=O)C(OC(C)=O)C2OC(C)=O)c(N=C(C)C(C)=O)c(=O)n1C` (centres undefined), for which the growth inhibition in assay [1] was 30.4%; in assay [2], 21.6%; in assay [3] it was 13.4%; in assay [4], 17.7%; in assay [5], -1.35%; in assay [6], 8.4%.
As to `Clc1cc(OCC23CC4CC(CC(C4)C2)C3)nc(OCC23CC4CC(CC(C4)C2)C3)n1`, the growth inhibition is -35.1% in assay [1]; 4.6% in assay [2]; -18.7% in assay [3]; -4.8% in assay [4]; 9% in assay [5]; -13.4% in assay [6].
Take `CCCCCN(CCCCC)c1ccc(/C=C/c2ccnc3ccccc23)cc1`: the growth inhibition in assay [1] was 1.6%; in assay [2] it was 7.05%; in assay [3] it was 22.9%; in assay [4] it was -15.7%; in assay [5] it was -10.2%; in assay [6] it was 14.6%.
As to `c1ccc2c(c1)c1ccccc1n2Cn1c2ccccc2c2ccccc21`, the growth inhibition in assay [1] is -1.1%; in assay [2], -1.2%; in assay [3], -48.5%; in assay [4] it was -27.9%; in assay [5], 11.3%; in assay [6] it was 4.85%.
In the case of `O=C(NCc1ccccc1)C(c1ccccc1)c1ccccc1`, the growth inhibition in assay [1] was 1.85%; in assay [2], 4.9%; in assay [3], 2.6%; in assay [4], 5.7%; in assay [5], -9.1%; in assay [6], 0.8%.
Take `O=C1CC(N2CCOCC2)c2ccccc21` (centres undefined): the growth inhibition in assay [1] was 30%; in assay [2] it was 11.1%; in assay [3], 12.6%; in assay [4] it was -21.1%; in assay [5], -14%; in assay [6], 14.2%.
In the case of `CC(C)[C@@H](C)[C@@]1(C)C[C@@H]1[C@@H](C)[C@H]1CC[C@@H]([C@@H]2CC=C3C[C@@H](O)CC[C@]3(C)C2=O)[C@]1(C)CCO`, the growth inhibition in assay [1] was 13.9%; in assay [2], 9.65%; in assay [3] it was 19.3%; in assay [4], -17.9%; in assay [5] it was -7.35%; in assay [6], -3.35%.
As to `CCOC(SCC)C(O)C(O)C(O)C(O)CO` (centres undefined), the growth inhibition is -1.9% in assay [1]; -4.2% in assay [2]; 20.4% in assay [3]; -14.7% in assay [4]; -7.8% in assay [5]; -21.6% in assay [6].
